# Data taken from PubChem BioAssay (NCATS).
# Several values for one entry are separate records, joined by “and”; a condition that tells them apart may be missing. Equal values may be shown once. Records with an inconclusive call do not appear. Entries that show only a call come without a potency. Activity calls are given as the source filed them. Unless noted, calls follow the shape of the dose curve; as a rule, active = well fitted curve in the direction sought with a large enough effect; inconclusive = small, poorly fitted or top-dose-only effect, or another doubt; inactive = no such curve, though single readings can be large; an effect the other way counts as inactive or inconclusive.
# Key:
# [1] = Cell Viability - SH-SY5Y (AID 544); conditions: SH-SY5Y neuroblastoma cell viability; viability change, negative = cytotoxic: at 92.2 µM (top of the series);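 also: cells exposed to compound for 40 hours; nearly all actives have a fitted effect of over 55% in size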
# Method in brief: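 Cytotoxicity measured via ATP-dependent luciferase luminescence (CellTiter-Glo) following 40 h, 37 °C exposure of 1500 SH-SY5Y cells per well. Concentration-response data were fitted with the standard Hill equation to give AC50.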
# [2] = Cellular Toxicity (caspase-3) H-4-II-E (AID 663); conditions: Potency: caspase-3 activation;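 also: cells exposed to compound for 16 hr before readout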
# Method in brief: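 Caspase 3/7 activation measured by luminescent aminoluciferin substrate cleavage after 16 hr compound treatment of H-4-II-E cells in complete medium. Increase normalized between DMSO (basal) and 100 uM tamoxifen (100%); Hill-equation AC50 from concentration-response.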
# [3] = MultiTox-Fluor Cytotoxicity Assay - LYMP1-001 - Live Cells (AID 947)
# [4] = Cell Viability - LYMP2-004 (AID 966); also: nearly all actives have a fitted effect of over 65% in size
# Method in brief: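 AC50 values come from Hill modelling of concentration-dependent loss of intracellular ATP, measured by CellTiter-Glo luminescence. Human LYMP2-004 lymphoblastoid cells (2500/well) were exposed to compound for 24 h at 37 C.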
# [5] = Cell Viability - LYMP2-019 (AID 973); also: nearly all actives have a fitted effect of over 55% in size
# Method in brief: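 AC50 values come from Hill-equation fits of luminescent intracellular ATP (CellTiter-Glo, 30 min, room temperature) following 24 h compound exposure at 37 C. Cells: LYMP2-019 lymphoblastoid line, 2500 per well, in complete culture medium.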
# [6] = Cell Viability - LYMP2-025 (AID 976)
# Method in brief: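 Cytotoxicity read as loss of intracellular ATP (luciferase luminescence) after 24 h compound treatment at 37 C. Uses LYMP2-025 lymphoblastoid cells in 1536-well format; Hill-equation modelling gives AC50; tetraoctylammonium bromide as positive control.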
# [7] = Cell Viability - LYMP2-012 (AID 982);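 also: cellular ATP by luciferase luminescence where a drop means cytotoxicity; cells exposed to compound for one day before reading; nearly all actives have a fitted effect of over 55% in size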; also: potency is read from the fitted curve at half-maximal effect
# [8] = Cell Viability - LYMP2-014 (AID 983); also: nearly all actives have a fitted effect of over 50% in size
# Method in brief: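 Intracellular ATP loss, read by luciferase luminescence, measures acute cytotoxicity after 24 h compound exposure of lymphoblastoid LYMP2-014 cells (2500/well, 37 C). Concentration-response data fitted to the Hill equation for AC50.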
# [9] = Cell Viability - LYMP2-016 (AID 984); also: nearly all actives have a fitted effect of over 55% in size
# Method in brief: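 qHTS, 1536-well: 2500 LYMP2-016 cells/well, 5 hr 37 C, compound added, 24 hr 37 C, CellTiter-Glo 30 min RT, luminescence. Tetraoctylammonium bromide positive control. AC50 via Hill fit.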
# [10] = Cell Viability - LYMP2-018 (AID 985); also: nearly all actives have a fitted effect of over 50% in size
# Method in brief: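 Viability read as CellTiter-Glo luminescence (cellular ATP) after 24 hr compound exposure at 37 C of 2500 LYMP2-018 lymphoblastoid cells/well, pre-plated 5 hr. Hill-equation modelling gave AC50.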
# [11] = Cell Viability - LYMP2-026 (AID 989); also: nearly all actives have a fitted effect of over 50% in size
# Method in brief: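 Cytotoxicity read as ATP-dependent luminescence (CellTiter-Glo, 30 min room temperature) after 24 h compound treatment at 37 C. LYMP2-026 lymphoblastoid line seeded at 2500 cells/well; AC50 derived by standard Hill equation.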
# [12] = target: Peroxisome proliferator-activated receptor gamma (Homo sapiens) (UniProt P37231); test: qHTS assay for small molecule agonists of peroxisome proliferator-activated receptor gamma signaling (AID 588536; active = well fitted curve in the direction sought with a large enough effect in the signal ratio, with a control signal flat, not every such curve was filed as active; the % refers to the signal ratio)
# Method in brief: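 Cells were plated and held 6–6.5 h at 37 C, then compounds were added as a titration series. After a further 16 h, CCF4 dye was loaded for 2 h at room temperature and emission at 460/530 nm recorded.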
# [13] = qHTS assay for small molecule antagonists of retinoid X receptor alpha signaling (AID 588546); conditions: HEK293T RXRa-UAS-bla, beta-lactamase ratio, antagonist mode; measured here: W530 green channel, cytotoxicity proxy;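 also: cells stimulated with 9-cis-retinoic acid as agonist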
# Method in brief: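 Beta-lactamase reporter inhibition, read as CCF4 fluorescence ratio (ex 405, em 460/530 nm) after 2 h at RT. HEK293T UAS-bla cells, 2500/well, were stimulated with 9-cis-RA at 500 or 100 nM final alongside test compound for 18 h at 37 C.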
# [14] = target: Tumor necrosis factor (Homo sapiens) (UniProt P01375); test: qHTS assay to identify small molecules that stimulate Tumor Necrosis Factor-alpha (TNF-alpha) secretion (AID 651757; active = well fitted curve in the direction sought with a large enough effect in the signal ratio; the % refers to the signal ratio)
# Method in brief: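 Secreted TNF-alpha quantified by TR-FRET sandwich of two labeled anti-TNF-alpha antibodies, incubated 3 hr at room temperature. Preceded by 17 hr, 37 C compound treatment of THP-1 cells at 3000 cells/well.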
# [15] = Cell Viability - Jurkat (AID 426;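 active = dose-dependent loss of cell ATP signal giving a full or clear fitted curve, ranked by lower potency value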;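 also: potency is read from the fitted curve at half-maximal effect; cells exposed to compound for 40 hours at 37 °C before ATP read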); conditions: qHTS
# Method in brief: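 Cytotoxicity taken as drop in cellular ATP (CellTiter-Glo luminescence, 20 min room temperature) after 40 hr, 37C treatment of 5000 Jurkat Clone E6-1 cells per well; concentration-response fitted with Hill equation for AC50.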
# [16] = Cell Viability - N2a (AID 540); conditions: N2a mouse neuroblastoma cell viability; activity change, negative = cytotoxicity: at 92.2 µM (top of the series); also: nearly all actives have a fitted effect of over 45% in size
# Method in brief: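 CellTiter-Glo ATP luminescence, read 20 min after reagent at room temperature, reported viability following 40 h compound treatment at 37 °C. N2a mouse neuroblastoma cells seeded 1500/well; Hill equation gave AC50.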
# [17] = Cellular Toxicity (caspase-3) NIH 3T3 (AID 666);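 also: caspase signal read after 16 h compound exposure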
# Method in brief: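 Caspase-Glo 3/7 luminescence reported caspase activation in 1000 NIH 3T3 cells/well after 16 h compound exposure at 37 C. DMSO set basal and 100 uM tamoxifen set 100% stimulation; concentration-response modeled with the Hill equation for AC50.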
# [18] = target: Thyroid hormone receptor beta (Homo sapiens) (UniProt P10828); test: qHTS assay for small molecule antagonists of thyroid hormone receptor beta signaling (AID 588547; active = well fitted inhibition curve with a large enough effect in the signal ratio, with a control signal flat, not every such curve was filed as active; the % refers to the signal ratio;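 also: cells stimulated with 0.4 nM T3 agonist during compound exposure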); conditions: TR-UAS-bla HEK293, beta-lactamase ratio, antagonist mode, 18 h
# Method in brief: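 Inhibition of T3-driven (0.4nM final) beta-lactamase reporter activity was measured over 0.59 nM to 92 uM compound after 18 h at 37 C. The cells were GripTite HEK293 TR-UAS-bla in charcoal/dextran-stripped serum, with CCF4 ratio read-out and IC50 from Hill fits.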
# [19] = target: Nuclear receptor subfamily 1 group I member 2 (Rattus norvegicus) (UniProt Q9R1A7); test: qHTS assay for small molecule activators of the rat pregnane X receptor (rPXR) signaling pathway (AID 651751; call rule not given here); conditions: rPXR reporter cells, luciferase (One-Glo), 24 h
# Sequence of Nuclear receptor subfamily 1 group I member 2 (Rattus norvegicus) (Q9R1A7 whole entry, looked up): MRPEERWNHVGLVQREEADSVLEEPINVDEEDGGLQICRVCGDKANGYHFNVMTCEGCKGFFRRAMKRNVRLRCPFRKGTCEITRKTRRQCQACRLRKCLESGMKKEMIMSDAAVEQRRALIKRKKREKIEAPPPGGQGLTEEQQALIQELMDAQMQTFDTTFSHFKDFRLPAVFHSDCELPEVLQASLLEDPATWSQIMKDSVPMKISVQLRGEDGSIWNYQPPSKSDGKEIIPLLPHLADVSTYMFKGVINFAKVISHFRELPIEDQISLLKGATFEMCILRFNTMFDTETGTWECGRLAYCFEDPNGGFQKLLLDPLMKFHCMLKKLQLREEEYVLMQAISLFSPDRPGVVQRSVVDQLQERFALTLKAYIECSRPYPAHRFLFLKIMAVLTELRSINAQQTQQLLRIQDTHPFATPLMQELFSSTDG
# Sequence of Tumor necrosis factor (Homo sapiens) (P01375 whole entry, looked up): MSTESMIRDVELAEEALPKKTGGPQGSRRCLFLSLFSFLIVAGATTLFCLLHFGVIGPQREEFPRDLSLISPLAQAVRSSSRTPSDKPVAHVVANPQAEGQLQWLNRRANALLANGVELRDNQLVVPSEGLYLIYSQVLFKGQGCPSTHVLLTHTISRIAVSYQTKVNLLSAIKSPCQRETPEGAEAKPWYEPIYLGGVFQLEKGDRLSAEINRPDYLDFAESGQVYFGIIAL
# Sequence of Peroxisome proliferator-activated receptor gamma (Homo sapiens) (P37231 whole entry, looked up): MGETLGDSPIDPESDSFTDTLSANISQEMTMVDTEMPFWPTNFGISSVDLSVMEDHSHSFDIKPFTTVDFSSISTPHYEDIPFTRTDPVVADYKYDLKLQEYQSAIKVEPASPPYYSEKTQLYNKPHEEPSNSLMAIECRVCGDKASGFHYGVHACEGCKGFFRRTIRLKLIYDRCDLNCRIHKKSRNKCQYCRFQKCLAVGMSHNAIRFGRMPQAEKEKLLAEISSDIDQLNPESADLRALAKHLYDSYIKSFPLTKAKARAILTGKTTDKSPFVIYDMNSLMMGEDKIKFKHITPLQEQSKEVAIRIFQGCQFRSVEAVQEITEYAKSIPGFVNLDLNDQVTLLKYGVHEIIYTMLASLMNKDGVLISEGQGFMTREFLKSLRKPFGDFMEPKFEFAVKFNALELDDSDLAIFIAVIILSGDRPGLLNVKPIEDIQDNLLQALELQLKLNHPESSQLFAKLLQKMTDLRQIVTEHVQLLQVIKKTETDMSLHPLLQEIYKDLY
# Sequence of Thyroid hormone receptor beta (Homo sapiens) (P10828 whole entry, looked up): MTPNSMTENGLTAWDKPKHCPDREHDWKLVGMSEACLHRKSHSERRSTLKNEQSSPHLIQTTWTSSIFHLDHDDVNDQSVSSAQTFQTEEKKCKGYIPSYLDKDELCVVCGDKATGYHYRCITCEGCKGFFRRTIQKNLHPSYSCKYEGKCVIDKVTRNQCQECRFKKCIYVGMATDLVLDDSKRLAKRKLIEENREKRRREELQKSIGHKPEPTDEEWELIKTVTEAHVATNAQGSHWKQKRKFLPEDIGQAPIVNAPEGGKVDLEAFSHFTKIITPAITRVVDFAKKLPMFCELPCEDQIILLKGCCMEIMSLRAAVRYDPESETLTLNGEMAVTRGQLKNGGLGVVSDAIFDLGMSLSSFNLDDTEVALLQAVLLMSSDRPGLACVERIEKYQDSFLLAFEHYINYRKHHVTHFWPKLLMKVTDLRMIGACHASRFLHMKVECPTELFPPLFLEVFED
Structure (SMILES),Potency [1],Potency [2],outcome [3],Potency [4],Potency [5],Potency [6],Potency [7],Potency [8],Potency [9],Potency [10],Potency [11],outcome [12],max response [13],outcome [14],Potency [15],Potency [16],Potency [17],activity change % (negative = inhibition) [18],max response [19]
O=[N+]([O-])c1ccc(O)c([N+](=O)[O-])c1,inactive,inactive,inactive,inactive,inactive,inactive,inactive,inactive,inactive,inactive,inactive,inactive,-0.361%,inactive,–,–,–,–,–
CCN(CC)CCO,inactive,inactive,inactive,inactive,inactive,inactive,inactive,inactive,inactive,inactive,inactive,inactive,3.45%,inactive,> 92 µM (inactive),inactive,inactive,-7.98% (inactive),0.466% (inactive)
Oc1cccc(Cl)c1,inactive,inactive,inactive,inactive,inactive,inactive,inactive,inactive,inactive,inactive,inactive,inactive,-0.103%,inactive,> 92 µM (inactive),inactive,inactive,0.91% (inactive),1.59% (inactive)
Cc1cccc(C)c1N,inactive,inactive,inactive,inactive,inactive,inactive,inactive,inactive,inactive,inactive,inactive,inactive,-4.18%,inactive,> 92 µM (inactive),inactive,inactive,-2.91% (inactive),0.51% (inactive)
CC(C)C#N,inactive,inactive,–,inactive,inactive,inactive,inactive,inactive,inactive,inactive,inactive,inactive,-7.48%,inactive,> 92 µM (inactive),inactive,inactive,-3.27% (inactive),3.94% (inactive)
CC(C)OS(C)(=O)=O,inactive,inactive,inactive,inactive,inactive,inactive,inactive,inactive,inactive,inactive,inactive,inactive,5.36%,inactive,> 92 µM (inactive),inactive,inactive,8.49% (inactive),-0.369% (inactive)
CCSC(=O)N1CCCCCC1,inactive,inactive,inactive,inactive,inactive,inactive,inactive,inactive,inactive,inactive,inactive,inactive,-11.6% and -2.5%,inactive,> 92 µM (inactive),inactive,inactive,-3.1% (inactive) and -10.9% (inactive),-3.47% (inactive) and 3.01% (inactive)
CCNCC,inactive,inactive,inactive,inactive,inactive,inactive,inactive,inactive,inactive,inactive,inactive,inactive,–,inactive,> 92 µM (inactive),inactive,inactive,15.3% (inactive),0.38% (inactive)
CCCCOCC1CO1 (configuration not stated),inactive,inactive,inactive,inactive,inactive,inactive,inactive,inactive,inactive,inactive,inactive,inactive,12.9%,inactive,> 92 µM (inactive),inactive,inactive,12.9% (inactive),2.3% (inactive)
C=CCOCC1CO1 (configuration not stated),inactive,–,inactive,inactive,inactive,inactive,inactive,inactive,inactive,inactive,inactive,inactive,2.33%,inactive,> 92 µM (inactive),inactive,inactive,1.27% (inactive),-1.61% (inactive)
BrCC(Br)(Br)Br,–,inactive,inactive,inactive,–,–,12.6 µM (active),–,–,–,–,inactive,2.45%,inactive,–,–,inactive,-15.5% (inactive),-4.89% (inactive)
